The text below walks through data of PubChem BioAssay AID588689 (Southern Research Specialized Biocontainment Screening …, 2011).

The inhibition is the relative decrease from the control value, in per cent.

The target in the test is Genome polyprotein (Dengue virus type 2 (strain 16681-PDK53)) (UniProt P29991). The test is described as follows: flavivirus cap methylation enzyme inhibition – biochemical, confirmation dose response, primary screen (AID 588689). Particulars: Dengue-2 NS5 methyltransferase capping enzyme assay, at 25 µM, stronger effect = higher value.

The campaign covered roughly 340,000 compounds. About 1,000 (0.29%) were called active. Cut-off read from the data, not from the text of the source: inconclusive = inhibition above about 29% without an active follow-up result; inactive = below that. A selection follows. Potency and affinity values are given separately.

`CC(=O)N(C)N(C)c1cc(C)nc(N)n1`: the inhibition was 0.78% (inactive). Same read-out and setting: for `Nn1cnnc1N/N=C/c1ccc(F)cc1` the value was 0.39% (inactive); for `COc1ccc(CNc2ccc(S(N)(=O)=O)cc2)c(OC)c1OC`, -2.41% (inactive). Still for that read-out and setting: the same measure for `CCOc1ccc(NC(=O)N2CCCC2C(=O)NCC2CCCO2)cc1` (stereo not given): -7.19% (inactive); for `O=C1CCCc2oc3c(c21)CCCC3`: 0.9% (inactive); for `COCCN1C(=O)C(=O)/C(=C(/O)c2ccc3c(c2)OCCO3)C1c1ccc(C(=O)OC)cc1` (stereo not given): 0.56% (inactive). Take `COc1ccc(-c2csc(NC(=O)CSc3nc(C)cs3)n2)cc1`: the inhibition is -6.77% (inactive). On the same count and under the same terms, the same measure for `COc1ccc(-c2csc(NC(=O)CSc3n[nH]c(C)n3)n2)cc1`: -3.23% (inactive). On the same count and under the same terms, for `COc1ccccc1C(C)NCC(=O)NCc1ccc(C)cc1` (stereo not given) the value was -3.92% (inactive); for `Cc1nnc(SCC(=O)Nc2nnc(SCc3cccc(Br)c3)s2)s1`, 0.64% (inactive). As to `CCCc1nc(SCC(=O)Nc2nc3c(s2)CCCC3)c2ccccc2n1`, the inhibition is 2.76% (inactive). With `COc1ccc(C(=Cc2ccccc2[N+](=O)[O-])C(=O)O)cc1`, the inhibition is -6.2% (inactive). On the same count and under the same terms, the same measure for `CCOc1ccc(C(=O)N/N=C/c2ccccc2[N+](=O)[O-])cc1`: -7.26% (inactive); for `O=C1NN(c2ccccc2)C(=O)/C1=C\c1ccc2c(c1)OCO2`: 15.1% (inactive). On to `O=C1c2cccc([N+](=O)[O-])c2C(=O)N1c1ccccc1`, for which the inhibition is 0% (inactive). As for `CN1C/C(=C/c2ccccc2[N+](=O)[O-])C(=O)/C(=C\c2ccccc2[N+](=O)[O-])C1`, the inhibition was 1.54% (inactive). The same measure, in the same setting: the same measure for `COc1ccc(N2C(=O)CSC2c2ccccc2[N+](=O)[O-])cc1` (stereo not given): 0.75% (inactive); for `CCOc1ccc(N2C(=O)C(=O)/C(=C(/O)c3ccccc3)C2c2ccccc2[N+](=O)[O-])cc1` (stereo not given): 13.8% (inactive); for `COc1cc(/C=C2/C(=O)NN(c3ccc(C)c(Cl)c3)C2=O)cc([N+](=O)[O-])c1O`: 69.8% (inactive).

As for `CCc1noc(C)c1C(=O)NCCc1ccc(OC)c(OC)c1`, the inhibition is -2.74% (inactive). On the same count and under the same terms, for `CCOC(=O)C1C(C)=C(Nc2ccc(OC)cc2)C(=O)N1c1ccc(OC)cc1` (stereo not given) the value was -2.18% (inactive); for `O=C(Cn1cc([N+](=O)[O-])cn1)NCc1ccccc1Cl`, -6.16% (inactive); for `Cc1c(C2(O)CCCCC2)[nH]c2ccc(C#N)cc12`, 1.37% (inactive). On the same count and under the same terms, for `O=C1NC(=O)C(=Cc2ccccc2[N+](=O)[O-])S1` the value was 13.1% (inactive). Same read-out and setting: for `O=C1NC(=S)N/C1=C/c1cc2c(cc1[N+](=O)[O-])OCO2` the value was 6.53% (inactive); for `O=C(O)/C=C\c1cc2c(cc1[N+](=O)[O-])OCO2`, 4.71% (inactive).

With `CC1(C)OC(C)(C)/C(=C\c2ccccc2[N+](=O)[O-])C1=O`, the inhibition is -3.9% (inactive). On the same count and under the same terms, for `CCOC(=O)N1CCC(NC(=O)CSCc2nc(-c3ccccc3Cl)oc2C)CC1` the value was -1.81% (inactive); for `CCc1ccc(C)[n+](CC(=O)c2cccs2)c1`, -10.5% (inactive); for `O=C(c1cccnc1)N1CCN(S(=O)(=O)c2cccc(Cl)c2)CC1`, 2.63% (inactive). As to `Cc1cccc(CCNS(=O)(=O)c2ccc3c(c2)NC(=O)CS3)c1`, the inhibition was -3.63% (inactive).

Take `CSCCC(NC(N)=O)C(=O)Nc1ccc2ccccc2c1` (stereo not given): the inhibition is 3.12% (inactive). Still for that read-out and setting: the same measure for `NC(=O)c1ccc(NC(=O)CNc2cc(S(=O)(=O)N3CCOCC3)ccc2N2CCCC2)cc1`: -2.57% (inactive); for `CCN(CC)C(=O)c1ccccc1NC(=O)CN1C(=O)c2ccccc2S1(=O)=O`: -2.2% (inactive); for `CN1C(=O)/C(=C\c2cccc(OCc3ccccc3)c2)SC1=S`: 5.28% (inactive). Still for that read-out and setting: for `O=C(CN1C(=O)/C(=C/c2cccc(Cl)c2)SC1=S)NC1C=CS(=O)(=O)C1` (stereo not given) the value was -2.72% (inactive). On to `CC(=O)NNC(=O)CN1C(=O)/C(=C/c2ccccc2)SC1=S`, for which the inhibition is -2.32% (inactive). Same read-out and setting: the same measure for `O=C(O)CN1C(=O)/C(=C\c2cccc(OC(=O)c3ccco3)c2)SC1=S`: 2.44% (inactive); for `O=C(O)COc1cccc(/C=C2/SC(=S)N(Cc3ccccc3)C2=O)c1`: 13.1% (inactive); for `COc1cccc(/C=C2/SC(=S)N(CC(=O)NNC(=O)c3ccccc3OC)C2=O)c1`: 4.13% (inactive). On the same count and under the same terms, the same measure for `O=C1/C(=C\c2cccc(O)c2)SC(=S)N1Cc1ccccc1`: -14.8% (inactive); for `COc1cccc(/C=C2/SC(=S)N(CC(=O)NNC(=O)c3ccccc3O)C2=O)c1`: 2.67% (inactive).

For the molecule `COc1ccccc1CC(=O)OCC(=O)N1CCN(c2ccc(F)cc2)CC1`, the inhibition was -10.1% (inactive). Regarding `Cc1[nH]c(C)c(S(=O)(=O)N2CCN(c3cccc(Cl)c3)CC2)c1C(=O)N1CCCCC1`, the inhibition is -6.81% (inactive). Regarding `CC(C)CCN(C(=O)C1CCCC1)c1c(N)n(Cc2ccccc2)c(=O)[nH]c1=O`, the inhibition was 0.73% (inactive). On the same count and under the same terms, the same measure for `COCCn1c(C)cc(C(=O)CSc2nnnn2C2CCCC2)c1C`: -0.76% (inactive).

Regarding `CCOP(=O)(OCC)c1nc(/C=C/c2ccccc2)oc1NCc1ccc(OC)cc1`, the inhibition was -2.05% (inactive). In the case of `O=S(=O)(Cc1ccccc1)Nc1ccccc1`, the inhibition was 1.96% (inactive). In addition, the inhibition (measured here: pilot screen replicate inhibition) is -2.12%.

For the molecule `Cc1ccc(NS(=O)(=O)Cc2ccccc2)nc1`, the inhibition is -2.96% (inactive). On the same count and under the same terms, for `CNC(=O)NC(=S)NC(=O)c1ccccc1Cl` the value was 2.96% (inactive); for `Cc1ccc2c(c1)c(C1=NC(=S)NC1=O)c(O)n2C`, -5.15% (inactive); for `COc1cc2c3c(c1)c(C1=NC(=S)NC1=O)c(O)n3C(C)(C)C=C2C`, 5.22% (inactive).

With `CC1(C)O[C@@H]2[C@H](O1)[C@@H](CO)O[C@H]2n1cc(Br)c(=O)[nH]c1=O`, the inhibition was -17.6% (inactive). Still for that read-out and setting: the same measure for `NCCCC[C@@H]1NC(=O)c2cc([N+](=O)[O-])cc(F)c2NCCCC[C@@H](C(N)=O)NC(=O)CNC1=O`: -4.1% (inactive); for `O=C(NCc1ccco1)c1nnc(Cc2ccc(F)cc2)o1`: 2.07% (inactive). Same read-out and setting: the same measure for `COc1ccc(-c2cc(-c3ccccc3)c(C#N)c(SCC(=O)O)n2)cc1`: 14% (inactive). Same read-out and setting: for `N#Cc1c(-c2ccc(Cl)cc2)cc(-c2ccccc2)nc1SCC(=O)O` the value was 1.16% (inactive); for `O=C(O)c1cccc2c1/C(=N/Nc1ccc([N+](=O)[O-])cc1[N+](=O)[O-])c1ccccc1-2`, 20.5% (inactive). `Cc1ccc(NC(=O)c2nc(S(=O)(=O)Cc3ccccc3)ncc2Cl)cc1`: the inhibition was -43.4% (inactive). Still for that read-out and setting: the same measure for `CSc1ncc(Cl)c(C(=O)Nc2nnc(SC)s2)n1`: 5.42% (inactive); for `CC(=O)Nc1ccc(NC(=O)c2nc(S(=O)(=O)Cc3ccccc3)ncc2Cl)cc1`: -50.4% (inactive); for `COC(=O)c1ccc(NC(=O)c2nc(S(=O)(=O)Cc3cccc(C)c3)ncc2Cl)cc1`: -59.7% (inactive). Same read-out and setting: the same measure for `Cc1cccc(CS(=O)(=O)c2ncc(Cl)c(C(=O)NCc3ccccc3)n2)c1`: -74.2% (inactive); for `Cc1ccccc1CS(=O)(=O)c1ncc(Cl)c(C(=O)Nc2ccc(F)cc2)n1`: -55.8% (inactive). The same measure, in the same setting: for `Cc1nnc(NC(=O)c2nc(S(=O)(=O)Cc3ccccc3C)ncc2Cl)s1` the value was 27.3% (inactive); for `Cc1nnc(NC(=O)c2nc(S(=O)(=O)Cc3ccccc3)ncc2Cl)s1`, 19.6% (inactive); for `O=C(c1cc(-c2ccc(Br)cc2)nc2ccccc12)N1CCC1`, -2.19% (inactive). As to `COc1ccccc1N1CCN(C(=O)c2oc3c(c2C)C(=O)CC(C)(C)C3)CC1`, the inhibition was 4.65% (inactive).

Turning to `O=C(N/N=C/C(Cl)=C\c1ccccc1)c1cnccn1`, the inhibition was -6.4% (inactive).

For the molecule `C=CC[C@H](CC(=O)N[C@H](CO)Cc1ccccc1)C(=O)N[C@@H](COC(=O)[C@H](CC=C)CC(=O)OC(C)(C)C)Cc1c[nH]c2ccccc12`, the inhibition was -0.83% (inactive). On the same count and under the same terms, the same measure for `COc1ccc(/C=C2/SC(=O)N(CCC(=O)Nc3ccc(S(=O)(=O)Nc4nccs4)cc3)C2=O)cc1`: -5.09% (inactive). Same read-out and setting: for `O=C(/C(=C(/[O-])c1ccccc1)[n+]1ccccc1)c1ccc([N+](=O)[O-])cc1` the value was 3.25% (inactive); for `CCCc1ncc(CN2CCCCC2C(=O)Nc2ccc(Oc3ccccc3)nc2)cn1` (stereo not given), -5.15% (inactive); for `CCCCn1c(N)c(N(C)C(=O)c2cn(-c3ccccc3)nc2-c2ccccc2)c(=O)[nH]c1=O`, -2.61% (inactive). The same measure, in the same setting: for `NS(=O)(=O)c1ccc2nc(NC(=O)Nc3ccc(F)cc3)sc2c1` the value was -9.52% (inactive); for `O=C(Nc1ccc(Cl)c(S(=O)(=O)N2CCOCC2)c1)c1cccs1`, -1.55% (inactive); for `Cc1cccc(CS(=O)(=O)c2ncc(Cl)c(C(=O)Nc3c(C)cccc3C)n2)c1`, -57.4% (inactive).

As for `CC(=O)Nc1ccc(NC(=O)c2nc(S(=O)(=O)Cc3cccc(C)c3)ncc2Cl)cc1`, the inhibition is -42.6% (inactive). The same measure, in the same setting: for `O=C(Nc1ncccc1O)c1ccc2c(c1)OCO2` the value was 0.74% (inactive); for `Cc1cc(Cl)ccc1OCC(=O)Nc1ccccc1C(=O)N1CCOCC1`, 5.18% (inactive). The same measure, in the same setting: the same measure for `O=C1CC(c2ccccc2)NC(=S)N1` (stereo not given): 3.85% (inactive); for `O=C1NC(=S)NC1(c1ccccc1)c1ccccc1`: -4.65% (inactive). In the case of `CCSc1nc(O)c(C2OC(=O)c3c2ccc(OC)c3OC)c(=O)n1CC` (stereo not given), the inhibition is 6.79% (inactive). Take `CCCSc1nc(O)c(C2OC(=O)c3c2ccc(OC)c3OC)c(=O)n1-c1ccccc1` (stereo not given): the inhibition is 11.7% (inactive). Same read-out and setting: the same measure for `CCCCSc1nc(O)c(C2OC(=O)c3c2ccc(OC)c3OC)c(=O)n1-c1ccccc1` (stereo not given): 17.6% (inactive); for `CCCCSc1nc(O)c(C2OC(=O)c3c2ccc(OC)c3OC)c(=O)n1C` (stereo not given): -5.49% (inactive). On the same count and under the same terms, for `Cc1cc2c3c([nH]c2cc1S(=O)(=O)NCc1ccc(CN2CCCCCC2)o1)CCCC3=O` the value was -7.25% (inactive); for `Cc1ccc(S(=O)(=O)N/N=C/c2ccc(O)c(O)c2)cc1[N+](=O)[O-]`, 0.74% (inactive); for `CCN(CC)CCNC(=O)c1ccc(NC(=O)c2cc(S(=O)(=O)N3CCCCC3)ccc2N2CCOCC2)cc1`, -2.25% (inactive).
